Experimental data published in PubChem BioAssay AID652054 (National Center for Advancing Translational Sciences (NCATS), 2013).
In all, about 360,000 compounds went through this assay and about 9,100 (2.5%) were called active. Another 4% or so got no clear call; they are omitted. No stated cut-off is given here; in the data, active means max response below about -50%; inconclusive means no clear call, values can overlap the other calls; inactive means above that. For the sample, actives were picked, then their nearest neighbours and some compounds at random.

What follows are compounds tested against D(3) dopamine receptor (Homo sapiens) (UniProt P35462) (assay: qHTS of D3 Dopamine Receptor Antagonist: qHTS). Conditions: D3R cells, DiscoveRx beta-arrestin luminescence, antagonist mode; hits give low values.
D(3) dopamine receptor (Homo sapiens), sequence (P35462 whole entry, looked up): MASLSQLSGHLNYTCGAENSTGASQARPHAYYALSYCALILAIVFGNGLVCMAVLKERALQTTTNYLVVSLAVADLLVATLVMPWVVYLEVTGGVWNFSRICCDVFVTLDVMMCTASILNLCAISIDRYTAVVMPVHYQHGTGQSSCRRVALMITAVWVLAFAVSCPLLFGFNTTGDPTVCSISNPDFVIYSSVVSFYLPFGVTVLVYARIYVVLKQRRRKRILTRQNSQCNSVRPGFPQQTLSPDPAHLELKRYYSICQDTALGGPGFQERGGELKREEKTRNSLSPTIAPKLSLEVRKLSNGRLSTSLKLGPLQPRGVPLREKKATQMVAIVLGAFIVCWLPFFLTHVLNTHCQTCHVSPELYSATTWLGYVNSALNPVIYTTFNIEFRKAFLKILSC
Procedure, shortened: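 Cells plated overnight at 1500 cells/well, then exposed to library compounds with dopamine controls for 90 minutes at 37 degrees C. DiscoveRx reagent added for 30–60 minutes at room temperature; luminescence read, quantitative HTS format.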
On the % scale 0 is the no-effect control and ±100 the full control effect.

Row | Compound | max response, negative = inhibition
1 | CC1CCC(NC(=O)CNC(=O)c2ccc3ccccc3c2)CC1 (stereo unspecified) | -70% (active)
2 | CCCCC(=O)N(c1ccc(OC)cc1)C1C=CS(=O)(=O)C1 (stereo unspecified) | -109% (active)
3 | CC1(C(=O)NS(=O)(=O)c2cccc(OC(F)F)c2)CCN1C(=O)C1CC1 (stereo unspecified) | -9.73% (inactive)
4 | O=C(NCc1nnnn1-c1ccc(Cl)cc1)c1ccc([N+](=O)[O-])o1 | 10.2% (inactive)
5 | CSc1ncccc1C(=O)NCC(c1ccco1)N1CCCCC1 (stereo unspecified) | 9.6% (inactive)
6 | Cc1ccc(C(=O)NC(=S)Nc2ccc3[nH]c(=O)[nH]c3c2)cc1C | -9.59% (inactive)
7 | CCCCNC(=O)OC1CC2CC1[C@H]1CCCCN1C2=O (stereo partly specified) | 2.26% (inactive)
8 | COc1ccc(NC(=O)C(=O)NCC(c2ccco2)N2CCc3ccccc3C2)cc1 (stereo unspecified) | 6.38% (inactive)
9 | O=C(CNC(=O)c1ccccc1)Oc1ccc([N+](=O)[O-])cc1 | -54.6% (active)
10 | Cc1cc(O)ccc1-c1cc(C(=O)NCc2cc(C(F)(F)F)cc(C(F)(F)F)c2)[nH]n1 | -17.9% (inactive)
11 | Cc1ccc(-c2ccc(C3=CC(=O)CC(C)(C)C3=O)cc2)cc1 | 4.58% (inactive)
12 | OC(c1ccccc1)(c1ccccc1)C1CCN(CCCOc2ccccc2)CC1 | -8.6% (inactive)
13 | Cc1cc(C#N)c(SCC(N)=O)nc1-c1ccc(F)cc1 | 9.54% (inactive)
14 | CC(CC(=O)O)C(=O)c1ccc(Cl)c([N+](=O)[O-])c1 (stereo unspecified) | 7.05% (inactive)
15 | CC1=C(C(=O)N2CCOCC2)CC(CC(=O)NCc2cccs2)C(=O)N1CCCN1CCCC1=O (stereo unspecified) | 0% (inactive)
16 | O=C(CCN1CCCCC1)Nc1ccc(F)c(F)c1 | 15.9% (inactive)
17 | O=C(NCC1CCCO1)c1ccc(S(=O)(=O)Nc2ccc(F)cc2)cc1 (stereo unspecified) | -12.1% (inactive)
18 | COC(=O)[C@@]1(Cc2ccc(OC)cc2)[C@H]2c3cc(C(=O)N4CCCC4)n(Cc4ccc(OC(F)(F)F)cc4)c3C[C@H]2CN1C(=O)c1ccccc1 | 20.3% (inactive)
19 | O=[N+]([O-])c1ccccc1OCCCCN1CCCCC1 | -89.3% (active)
20 | COc1ccc(N2CCN(C(=O)c3cccs3)CC2)cc1 | -4.36% (inactive)
21 | Cc1ccc(S(=O)(=O)N(CCc2ccccc2)c2ccc3c(c2)C2CC3CCN2C(=O)OCc2ccccc2)cc1 (stereo unspecified) | 0% (inactive)
22 | CN(Cc1nc2ccccc2s1)C(=O)c1ccc(F)cc1 | -18.6% (inactive)
23 | CC(Sc1nnc(-c2cccs2)n1C1CC1)C(=O)NCC1CCCO1 (stereo unspecified) | 15.9% (inactive)

Row | Compound | max response, negative = inhibition
24 | c1cc(-c2ccc3[nH]ccc3c2)n2ccnc2c1 | 0% (inactive)
25 | OC(c1ccc(F)cc1)c1ncc(-c2cccc(C(F)(F)F)c2)[nH]1 (stereo unspecified) | 4.48% (inactive)
26 | CN1/C(=C\C=C2\N=C(c3ccc(F)cc3)OC2=O)C(C)(C)c2ccccc21 | -63.7% (active)
27 | CC(C)C[C@H]1CNC(=O)C(=O)N1C[C@H]1CCCN1C[C@H](Cc1ccc(O)cc1)N1C[C@H](CC(C)C)N(CC2CCCCCC2)C(=O)C1=O | 30.9% (inactive)
28 | CCOC(=O)c1cc(-c2sc(NC(=O)c3ccccc3)nc2C)n(-c2ccc(Br)cc2)n1 | 24% (inactive)
29 | O=C(NCc1ccc(F)cc1F)[C@@H]1CCCN1C(=O)[C@@H]1CCCN1C(=O)c1cccc(Cl)c1 | -16.8% (inactive)
30 | COC(=O)C[C@H]1C[C@@H]2c3cc(NC(=O)Nc4ccccc4)ccc3O[C@@H]2[C@@H](CO)O1 | 17.9% (inactive)
31 | O=C(NCc1ccccc1)C1c2ccccc2OCC(=O)N1CCCN1CCOCC1 (stereo unspecified) | 0.216% (inactive)
32 | O=C(NCc1ccc(F)cc1)c1cc(C2CCCCN2C(=O)c2cccs2)on1 (stereo unspecified) | 12.8% (inactive)
33 | CNc1cncc(-c2ccc(NS(C)(=O)=O)cc2)n1 | -5.71% (inactive)
34 | CC1Cc2ccccc2N1S(=O)(=O)c1cccc(C(=O)NCC(c2ccco2)N2CCCC2)c1 (stereo unspecified) | -17.2% (inactive)
35 | CCOC(=O)CNC(=O)CSc1nnc(COc2ccc(Cl)cc2)n1CC | -55.4% (active)
36 | Cc1cccc(N2C(=O)CC(SC(N)=Nc3ccccc3)C2=O)c1 (stereo unspecified) | -1.29% (inactive)
37 | O=C(CNC(=O)N1CC(=O)Nc2ccccc21)Nc1ccc(Br)cc1F | 0% (inactive)
38 | Cc1cc(C)c2c(=O)[nH]c(SCC(=O)Nc3ccc(Br)cc3)nc2n1 | -52.3% (active)
39 | CC1CCN(c2ccc([N+](=O)[O-])cc2C(N)=O)CC1 | 10.9% (inactive)
40 | C[C@@H]1CN([C@@H](C)CO)C(=O)c2c(c3ccccc3n2C)-c2ccccc2CO[C@H]1CN(C)C(=O)C1CC1 | 5.32% (inactive)
41 | S=C(NCCCc1ccccc1)Nc1ccc(Br)cc1 | 11.9% (inactive)
42 | O=C(O)C1=C(C(=O)O)C2CCC1C2 | -3.55% (inactive)
43 | Cc1c(Cl)cccc1NC(=O)NCc1ccc(C)n1C | 13.8% (inactive)
44 | COC(=O)[C@@]12C[C@@H](CC(=O)N3CCCCC3)C(=O)N(Cc3ccc4c(c3)OCO4)C1=CCC(C)(C)C2 | -15.1% (inactive)
45 | CCOC(=O)c1cnc(-n2nc(C)cc2C)nc1NNc1cc(C)nc(-c2ccccc2)n1 | -53.4% (active)
46 | Cc1nnc(SCC(=O)Nc2cccc(N)c2)n1-c1ccccc1 | 9.89% (inactive)
